One may read the AC50 as the concentration at which the activity in the assay is half-maximal.

Assay [1] can be described thus: ATG_PBREM_CIS: Attagene CIS-FACTORIAL HepG2 Assay for human Phenobarbital-responsive Enhancer Module (PBREM) (AID 2282955). The following applies: HepG2 PBREM cis-reporter, Attagene multiplexed transcription; actives raise or lower the signal. The procedure, abridged: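 HepG2, transient MRTU transfection, 24 h dosing; RNA → oligo(dT) RT → PCR → 6-FAM extension → HpaI → CE. Bidirectional fit vs DMSO.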

The target in assay [2] is Paired box protein Pax-6 (Homo sapiens) (UniProt P26367). Nature of the assay: ATG_Pax6_CIS: Attagene CIS-FACTORIAL HepG2 Assay for human Paired Box 6 (PAX6) (AID 2282956). The following applies: HepG2 CIS-FACTORIAL PAX6 reporter transcription, RNA readout; actives raise or lower the signal. The procedure, abridged:
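Multiplexed cis-reporter HepG2 system; 24 h treatment; reporter mRNA read by RT-PCR/CE fluorescence; bidirectional fit vs DMSO.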

Assay [3] can be described thus: ATG_PXRE_CIS: Attagene CIS-FACTORIAL HepG2 Assay for human Pregnane X Receptor Element (PXRE) (AID 2282957). The settings on record: HepG2 Attagene CIS-FACTORIAL PXRE reporter, mRNA; actives raise or lower the signal. The procedure, abridged:
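Multiplexed cis-reporter assay in transiently transfected human HepG2 cells; 24 h chemical exposure. Reporter transcripts quantified by RT-PCR with fluorescent labeling and capillary electrophoresis.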

A short description of assay [4]: ATG_PPRE_CIS: Attagene CIS-FACTORIAL HepG2 Assay for human Peroxisome Proliferator-activated Response Element (PPRE) (AID 2282958). The settings on record: HepG2 PPRE cis-element reporter, Attagene transcription factor profiling; actives raise or lower the signal. The gist of the method: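 Transcript-level reporter induction in transfected HepG2 cells after 24 h chemical exposure, quantified by fluorescence from RT-PCR products separated by capillary electrophoresis.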

A short description of assay [5]: ATG_RORE_CIS: Attagene CIS-FACTORIAL HepG2 Assay for human RAR-related Orphan Receptor Element (RORE) (AID 2282959). The following applies: HepG2 Attagene cis-factorial RORE reporter, mRNA; actives raise or lower the signal. The gist of the method:
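Multiplexed reporter assay measuring mRNA induction from a cis promoter element in transiently transfected HepG2 cells after 24 h treatment. Detection via RT-PCR and capillary electrophoresis fluorescence; DMSO serves as baseline.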

Assay [6] in a line: ATG_Sox_CIS: Attagene CIS-FACTORIAL HepG2 Assay for human SRY-box transcription factor (SOX) (AID 2282960). The following applies: HepG2 Attagene cis-factorial SOX reporter, mRNA; actives raise or lower the signal. The gist of the method:
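Cells were transfected with reporter constructs under cis-regulatory promoters, then exposed to chemicals for 24 h. Reporter transcripts were quantified by fluorescence after RT-PCR and capillary electrophoresis; activity was fitted in both directions against DMSO.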

The target in assay [7] is Transcription factor Sp1 (Homo sapiens) (UniProt P08047). Nature of the assay: ATG_Sp1_CIS: Attagene CIS-FACTORIAL HepG2 Assay for human Specificity Protein 1 (Sp1) (AID 2282961). The following applies: HepG2 Sp1 cis-reporter transcription, actives raise or lower the signal. The gist of the method: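 Measures mRNA induction of an Sp1-linked reporter in HepG2 cells 24 h post-dosing. Multiplexed reporters read by RT-PCR and capillary electrophoresis; DMSO serves as negative control and baseline.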
Transcription factor Sp1 (Homo sapiens), sequence (P08047 whole entry, looked up): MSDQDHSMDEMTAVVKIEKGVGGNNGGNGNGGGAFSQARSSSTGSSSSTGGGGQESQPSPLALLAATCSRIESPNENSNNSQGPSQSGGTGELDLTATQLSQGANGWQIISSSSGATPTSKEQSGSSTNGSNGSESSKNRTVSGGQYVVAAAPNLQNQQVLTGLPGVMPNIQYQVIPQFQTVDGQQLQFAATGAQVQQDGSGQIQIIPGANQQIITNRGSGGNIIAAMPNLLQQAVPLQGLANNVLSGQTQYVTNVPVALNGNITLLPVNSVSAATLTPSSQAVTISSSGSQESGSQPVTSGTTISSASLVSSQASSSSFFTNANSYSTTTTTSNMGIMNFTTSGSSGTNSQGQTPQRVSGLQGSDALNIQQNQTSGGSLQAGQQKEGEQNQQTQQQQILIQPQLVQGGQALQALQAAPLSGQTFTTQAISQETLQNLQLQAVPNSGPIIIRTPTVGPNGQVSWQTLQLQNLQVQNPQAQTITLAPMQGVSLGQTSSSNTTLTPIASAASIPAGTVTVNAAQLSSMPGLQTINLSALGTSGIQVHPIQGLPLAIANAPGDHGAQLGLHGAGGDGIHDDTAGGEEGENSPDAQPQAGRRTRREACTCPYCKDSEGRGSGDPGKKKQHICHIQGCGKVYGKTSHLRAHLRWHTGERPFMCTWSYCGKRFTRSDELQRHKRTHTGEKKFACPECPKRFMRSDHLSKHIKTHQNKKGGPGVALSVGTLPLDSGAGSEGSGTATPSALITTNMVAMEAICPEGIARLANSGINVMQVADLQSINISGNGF

Assay [8] has as its target Signal transducer and activator of transcription 3 (Homo sapiens) (UniProt P40763). Nature of the assay: ATG_STAT3_CIS: Attagene CIS-FACTORIAL HepG2 Assay for human Signal Transducer and Activator of Transcription 3 (STAT3) (AID 2282963). The settings on record: HepG2, Attagene cis-factorial STAT3 reporter transcription; actives raise or lower the signal. The gist of the method: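 HepG2 cells transiently transfected with multiple cis-element-driven reporter units report endogenous transcription factor activity. After 24 h compound exposure, reporter mRNA is measured by RT-PCR, 6-FAM labelling, HpaI digestion and capillary electrophoresis. Fitted bidirectionally versus DMSO.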

Assay [9] can be described thus: ATG_TA_CIS: Attagene CIS-FACTORIAL HepG2 Assay for human TA Basal Promoter (AID 2282964). The settings on record: HepG2 Attagene CIS-factorial TA basal promoter reporter; actives raise or lower the signal. The gist of the method: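 Transfected HepG2, 24 h compound exposure; RNA → RT-PCR → FAM primer extension → HpaI cut → CE fluorescence. Gain/loss-of-signal fitted against DMSO negative control. Background-control readout.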

The nature of assay [10]: ATG_TCF_b_cat_CIS: Attagene CIS-FACTORIAL HepG2 Assay for human T-Cell-Factor with beta-catenin (TCF/b-cat) (AID 2282965). The settings on record: HepG2 TCF/beta-catenin cis-reporter transcription, actives raise or lower the signal. The procedure, abridged:
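Cells of the HepG2 line carry transiently transfected reporter units whose promoters respond to endogenous factors. Twenty-four hours post-dosing, reporter mRNA induction is measured by fluorescent RT-PCR and capillary electrophoresis, with DMSO as baseline.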

A short description of assay [11]: ATG_TAL_CIS: Attagene CIS-FACTORIAL HepG2 Assay for human TAL Basal Promoter (AID 2282966).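 Further: background control endpoint measuring basal TAL promoter reporter mRNA not a specific factor.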 The following applies: HepG2 Attagene cis-factorial TAL promoter reporter; actives raise or lower the signal. The procedure, abridged:
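Steps: transfect HepG2 with multiple reporter transcription units; dose 24 h; isolate RNA, reverse-transcribe, PCR-amplify, label with 6-FAM, digest with HpaI; resolve by capillary electrophoresis. Bidirectional fitting against DMSO baseline.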

Assay [12] is described as follows: ATG_TGFb_CIS: Attagene CIS-FACTORIAL HepG2 Assay for human Transforming Growth Factor (TGF) (AID 2282967). The following applies: HepG2 Attagene CIS TGFb reporter, mRNA transcription; actives raise or lower the signal. The gist of the method:
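Readout: fluorescently labeled reporter cDNA fragments resolved by capillary electrophoresis after RT-PCR. Transfected HepG2 cells dosed for 24 h; endogenous TF activity at TGFB1-linked cis element; gain or loss fitted relative to DMSO.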

For assay [13], the target named is Estrogen receptor (Homo sapiens) (UniProt P03372). Briefly: ATG_ERa_TRANS: Attagene TRANS-FACTORIAL HepG2 Assay for human Estrogen Receptor alpha (ERa) (AID 2282970; active means hit-call score of the fitted dose curve at least 0.9, where 1 is the maximum). The following applies: HepG2 Attagene TRANS ERa GAL4 reporter, mRNA. The procedure, abridged:
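Multiplexed cell-based reporter format in HepG2: chimeric ERa-Gal4 protein drives GAL4-UAS reporter transcription. Fluorescent reporter mRNA quantified by capillary electrophoresis 24 hours after dosing; endpoint fitted as signal gain against DMSO.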

Assay [14] concerns the target Steroid hormone receptor ERR1 (Homo sapiens) (UniProt P11474). Nature of the assay: ATG_ERRa_TRANS: Attagene TRANS-FACTORIAL HepG2 Assay for human Estrogen-Related Receptor alpha (ERRa) (AID 2282971; active means hit-call score of the fitted dose curve at least 0.9, where 1 is the maximum). The following applies: HepG2 Attagene TRANS reporter, ERRa transactivation. The gist of the method:
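Signal gain relative to DMSO for an ERRa-Gal4 chimeric receptor, read as reporter mRNA by RT-PCR/capillary electrophoresis. Human HepG2 liver cells, transient multiplex reporter transfection, 24 h chemical exposure.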

In assay [15] the target is X-box-binding protein 1 (Homo sapiens) (UniProt P17861). Nature of the assay: ATG_Xbp1_CIS: Attagene CIS-FACTORIAL HepG2 Assay for human X-box Binding Protein 1 (XBP1) (AID 2282972). The settings on record: HepG2 XBP1 cis-element reporter, Attagene multiplex; actives raise or lower the signal. The gist of the method: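 Fluorescence-labelled cDNA fragments from reporter transcripts, separated by capillary electrophoresis, give the signal. Source: HepG2 cells transfected with promoter-driven reporter units, harvested 24 h post-dose. DMSO served as reference for bidirectional curve fitting.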
X-box-binding protein 1 (Homo sapiens), sequence (P17861 whole entry, looked up, the tested form may be a part): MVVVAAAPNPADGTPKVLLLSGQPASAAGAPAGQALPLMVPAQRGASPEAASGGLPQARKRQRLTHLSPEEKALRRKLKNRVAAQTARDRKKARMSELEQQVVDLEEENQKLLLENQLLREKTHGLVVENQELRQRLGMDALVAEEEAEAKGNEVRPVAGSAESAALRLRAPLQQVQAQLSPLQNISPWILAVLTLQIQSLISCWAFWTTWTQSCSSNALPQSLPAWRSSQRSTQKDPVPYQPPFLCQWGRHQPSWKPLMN

The nature of assay [16]: ATG_M_19_TRANS: Attagene TRANS-FACTORIAL HepG2 Assay for M19 Transcription Factor (Internal Marker) (AID 2282974; active means hit-call score of the fitted dose curve at least 0.9, where 1 is the maximum). The following applies: HepG2 Attagene TRANS-FACTORIAL M19 internal marker reporter. The gist of the method: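 After transfection of HepG2 with GAL4-UAS-driven reporter constructs, cells are dosed for 24 h. Total RNA is reverse-transcribed, reporter sequences PCR-amplified and labelled, then HpaI-digested and sized by capillary electrophoresis.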

The nature of assay [17]: ATG_VDRE_CIS: Attagene CIS-FACTORIAL HepG2 Assay for human Vitamin D Receptor Element (VDRE) (AID 2282968). The following applies: HepG2 VDRE cis-reporter transcription, actives raise or lower the signal. The procedure, abridged:
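Transiently transfected HepG2 cells carrying cis-regulated reporter transcription units were exposed for 24 h. Reporter mRNA was measured by RT-PCR with fluorescent labelling and capillary electrophoresis, and fitted in both directions against DMSO.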

For assay [18], the target named is Nuclear receptor subfamily 1 group I member 3 (Homo sapiens) (UniProt Q14994). Briefly: ATG_CAR_TRANS: Attagene TRANS-FACTORIAL HepG2 Assay for human Constitutive Androstane Receptor (CAR) (AID 2282969; active means hit-call score of the fitted dose curve at least 0.9, where 1 is the maximum;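 further: activators raise reporter mRNA above DMSO so AC50 marks induction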). The following applies: HepG2 Attagene TRANS-FACTORIAL CAR reporter. The gist of the method: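 HepG2 cells transiently transfected with GAL4-UAS reporter units; TRANS format reads activity of exogenous chimeric NR-Gal4 protein. After 24 h dosing, reporter mRNA quantified by RT-PCR, 6-FAM labelling and capillary electrophoresis; gain of signal fitted against DMSO.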
Nuclear receptor subfamily 1 group I member 3 (Homo sapiens), sequence (Q14994 whole entry, looked up, the tested form may be a part): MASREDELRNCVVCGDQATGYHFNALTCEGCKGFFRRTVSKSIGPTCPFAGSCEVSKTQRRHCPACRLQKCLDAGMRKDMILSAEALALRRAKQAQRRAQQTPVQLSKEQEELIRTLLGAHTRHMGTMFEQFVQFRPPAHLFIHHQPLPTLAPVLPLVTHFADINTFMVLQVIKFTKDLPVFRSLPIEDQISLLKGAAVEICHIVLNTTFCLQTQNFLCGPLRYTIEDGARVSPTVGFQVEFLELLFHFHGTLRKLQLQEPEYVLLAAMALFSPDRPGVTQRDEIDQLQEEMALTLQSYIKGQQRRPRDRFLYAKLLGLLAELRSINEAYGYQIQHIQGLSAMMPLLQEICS

Values joined by “and” are separate entries in the source; they are usually repeats but may differ in a detail not shown here. Equal entries are not always repeated. Inconclusive results are not listed. The source holds several records for some structures; these can differ, active in one and inactive in another. Active and inactive are the calls of the source. How the source made its calls, unless noted: active means hit-call score of the fitted dose curve at least 0.9, where 1 is the maximum; inactive means score below 0.9.

Signal transducer and activator of transcription 3 (Homo sapiens), sequence (P40763 whole entry, looked up): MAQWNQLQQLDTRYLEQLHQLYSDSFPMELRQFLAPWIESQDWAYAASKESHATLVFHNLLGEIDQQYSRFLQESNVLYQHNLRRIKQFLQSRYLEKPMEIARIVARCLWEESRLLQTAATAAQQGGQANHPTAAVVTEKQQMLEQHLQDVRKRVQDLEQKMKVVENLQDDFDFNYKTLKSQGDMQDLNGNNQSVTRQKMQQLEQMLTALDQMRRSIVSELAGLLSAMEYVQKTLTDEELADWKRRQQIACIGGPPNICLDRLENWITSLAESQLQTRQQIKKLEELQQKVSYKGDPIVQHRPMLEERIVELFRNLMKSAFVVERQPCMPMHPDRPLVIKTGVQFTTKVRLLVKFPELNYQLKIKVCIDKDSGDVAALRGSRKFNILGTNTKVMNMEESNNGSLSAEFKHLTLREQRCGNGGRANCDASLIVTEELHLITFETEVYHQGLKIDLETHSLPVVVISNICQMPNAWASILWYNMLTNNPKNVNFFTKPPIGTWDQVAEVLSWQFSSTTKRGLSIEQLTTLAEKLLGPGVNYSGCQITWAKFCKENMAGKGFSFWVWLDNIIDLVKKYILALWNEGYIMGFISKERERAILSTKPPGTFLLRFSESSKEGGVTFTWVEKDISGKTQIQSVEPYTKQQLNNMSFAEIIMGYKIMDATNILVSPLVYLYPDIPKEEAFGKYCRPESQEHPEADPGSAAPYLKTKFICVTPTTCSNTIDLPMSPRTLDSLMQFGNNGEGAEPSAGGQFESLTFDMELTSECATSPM
Estrogen receptor (Homo sapiens), sequence (P03372 whole entry, looked up, the tested form may be a part): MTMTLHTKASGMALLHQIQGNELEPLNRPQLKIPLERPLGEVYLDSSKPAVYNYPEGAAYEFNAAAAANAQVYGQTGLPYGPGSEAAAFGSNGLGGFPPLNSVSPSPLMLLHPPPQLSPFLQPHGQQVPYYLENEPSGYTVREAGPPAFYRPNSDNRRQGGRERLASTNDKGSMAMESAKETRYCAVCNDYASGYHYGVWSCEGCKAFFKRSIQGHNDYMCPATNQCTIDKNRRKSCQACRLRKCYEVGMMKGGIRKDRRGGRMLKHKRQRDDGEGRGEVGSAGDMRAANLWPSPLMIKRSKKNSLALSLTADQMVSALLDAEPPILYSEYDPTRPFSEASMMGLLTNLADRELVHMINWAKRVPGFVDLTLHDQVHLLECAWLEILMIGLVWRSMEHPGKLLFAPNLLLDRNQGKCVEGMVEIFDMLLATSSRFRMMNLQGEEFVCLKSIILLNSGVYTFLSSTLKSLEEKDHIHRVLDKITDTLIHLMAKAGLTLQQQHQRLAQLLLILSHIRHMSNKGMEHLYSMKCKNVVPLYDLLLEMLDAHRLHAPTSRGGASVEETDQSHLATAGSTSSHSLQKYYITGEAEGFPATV
Paired box protein Pax-6 (Homo sapiens), sequence (P26367 whole entry, looked up): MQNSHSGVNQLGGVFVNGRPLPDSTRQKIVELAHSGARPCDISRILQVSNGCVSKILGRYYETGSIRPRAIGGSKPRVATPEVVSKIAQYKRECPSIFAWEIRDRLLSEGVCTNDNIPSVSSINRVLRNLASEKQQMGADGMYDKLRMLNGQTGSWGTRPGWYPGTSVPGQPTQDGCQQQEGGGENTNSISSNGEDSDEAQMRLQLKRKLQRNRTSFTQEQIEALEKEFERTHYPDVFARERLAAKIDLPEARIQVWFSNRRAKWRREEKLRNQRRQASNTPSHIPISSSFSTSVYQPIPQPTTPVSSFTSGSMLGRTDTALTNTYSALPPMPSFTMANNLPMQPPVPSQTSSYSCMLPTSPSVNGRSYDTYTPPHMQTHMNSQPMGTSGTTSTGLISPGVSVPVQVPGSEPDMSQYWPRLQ
Steroid hormone receptor ERR1 (Homo sapiens), sequence (P11474 whole entry, looked up, the tested form may be a part): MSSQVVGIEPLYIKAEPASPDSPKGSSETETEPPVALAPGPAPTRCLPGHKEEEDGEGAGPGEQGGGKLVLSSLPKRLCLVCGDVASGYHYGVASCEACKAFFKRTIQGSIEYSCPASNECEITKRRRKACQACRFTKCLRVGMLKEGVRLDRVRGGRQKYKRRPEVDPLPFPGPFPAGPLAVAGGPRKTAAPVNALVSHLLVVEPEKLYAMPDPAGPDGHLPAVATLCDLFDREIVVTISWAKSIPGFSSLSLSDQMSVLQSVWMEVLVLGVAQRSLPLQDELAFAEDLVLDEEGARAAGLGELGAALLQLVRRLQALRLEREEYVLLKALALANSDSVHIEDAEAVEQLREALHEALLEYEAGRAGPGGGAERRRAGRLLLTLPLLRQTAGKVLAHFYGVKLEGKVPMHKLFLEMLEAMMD

`CNC(=O)ON=CC(C)(C)SC`: the outcome in assay [1], in [2], in assay [3], in [4], in assay [5] and in assay [6] was inactive. Also, the outcome in assay [7], in assay [8], in assay [9], in assay [10], in assay [11] and in [12] was inactive. Further, the compound was called inactive in assay [13], in assay [14], in assay [15] and in assay [16].
With `COP(=S)(OC)Oc1nc(Cl)c(Cl)cc1Cl`, the outcome in [1], in [2], in assay [5], in assay [6], in [7] and in [8] was inactive. Moreover, the outcome in [9], in [10], in [11], in assay [12], in assay [18] and in assay [14] was inactive. Besides, the outcome in [15] and in assay [16] was inactive. The AC50 was 13.7 µM (active) in assay [3], 27.8 µM (active) in [17] and 33.1 µM (active) in [13].
As for `C=CC1(C)OC(=O)N(c2cc(Cl)cc(Cl)c2)C1=O` (centres undefined), the result in assay [2], in assay [3], in [4], in assay [5], in [6] and in assay [7] was inactive. For the same compound, the compound was classed as inactive in assay [8], in [9], in [10], in [11], in assay [12] and in assay [17]. For the same compound, the result in [13], in assay [15] and in assay [16] was inactive. Further, the concentration at half-maximal activity (AC50) in [3] was 17.3 µM (active) and 31.1 µM (active) and 33 µM (active).

Source of the values: PubChem BioAssay (EPA / NIEHS).
